In PubChem BioAssay:
The source made the active and inactive calls.

How the values were obtained:
[1] = compounds binding Alexa647 anti-His antibody – biochemical, small-molecule microarray, 635 nm fluorescence, artefact control for SMM control protein annotation, primary screen (AID 1128); details: higher = more signal;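 also: score merges feature fluorescence with signal-to-noise for each printed compound spot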
[2] = system: Human papillomavirus type 1a E7 protein (residues 1-88); assay: HPV1a E7 small-molecule binders, primary screen, biochemical, small-molecule microarray, residues 1-88, 635 nm (AID 1129); details: small-molecule microarray binding, fluorescence 635 nm; higher = more signal
[3] = target: Focal adhesion kinase 1 (Homo sapiens) (UniProt Q05397); assay: PTK2 protein binding on printed compound slides – biochemical, small-molecule microarray, 635/667 nm fluorescence, BSA, DTT, primary screen (AID 1130); details: 635 nm fluorescence, higher = more signal;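 also: composite of spot emission at 667 nm and signal to noise over triplicate slides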
[4] = system: Fibrinogen (Alexa647-labelled); assay: Alexa647-fibrinogen binding to printed small molecules – biochemical, small-molecule microarray, 635/667 nm fluorescence, artefact control for SMM control-protein annotation, profiling panel (AID 1131); details: fibrinogen-A647 binding fluorescence, higher = more signal;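 also: z-score merges 667 nm fluorescence with per-spot signal-to-noise over triplicate slides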
[5] = target: Follistatin (Homo sapiens) (UniProt P19883); assay: FST protein binding to printed compounds – biochemical, small-molecule microarray, 635/667 nm fluorescence, primary screen (AID 1132); details: 635 nm fluorescence, higher = more signal
[6] = target: Fibroblast growth factor 2 (Homo sapiens) (UniProt P09038); assay: basic fibroblast growth factor binding to printed compounds – biochemical, small-molecule microarray, 635/667 nm fluorescence, primary screen (AID 1133); details: FGF2, fluorescence 635/667, higher = more signal
[7] = JC-1 mitochondrial potential readout, lung cancer cells – cell-based, A549, JC-1 fluorescence, basal, 24 h, 100 nL, profiling panel (AID 1138); details: higher = more signal;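 also: A549 lung adenocarcinoma cells under basal conditions with no added stimulus; test concentration not given here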
[8] = system: Lefty1; assay: Lefty1 protein binding to printed compounds – biochemical, small-molecule microarray, 635/667 nm fluorescence, primary screen (AID 1139); details: fluorescence 635/667, higher = more signal
[9] = system: wheat germ agglutinin (Triticum aestivum), Alexa647-labelled; assay: Alexa647-WGA lectin binding to printed small molecules – biochemical, small-molecule microarray, 635/667 nm fluorescence, artefact control for SMM control-protein annotation, profiling panel (AID 1140); details: WGA-A647 binding, 635 nm fluorescence, higher = more signal;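 also: score merges 667 nm feature emission with signal to noise over triplicate slides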
[10] = target: Luciferin 4-monooxygenase (Photinus pyralis) (UniProt P08659); assay: inhibition of purified Photinus pyralis luciferase – biochemical, luminescence, purified enzyme, 2006 set, primary screen (AID 1141); details: purified firefly luciferase, SteadyGlo luminescence, 30 min; higher = more signal, called active from +8 up or from −8 down;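 also: cell-free assay with purified firefly luciferase at 100 ng per well in PBS; test concentration not given here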
Luciferin 4-monooxygenase (Photinus pyralis), sequence (P08659 whole entry, looked up): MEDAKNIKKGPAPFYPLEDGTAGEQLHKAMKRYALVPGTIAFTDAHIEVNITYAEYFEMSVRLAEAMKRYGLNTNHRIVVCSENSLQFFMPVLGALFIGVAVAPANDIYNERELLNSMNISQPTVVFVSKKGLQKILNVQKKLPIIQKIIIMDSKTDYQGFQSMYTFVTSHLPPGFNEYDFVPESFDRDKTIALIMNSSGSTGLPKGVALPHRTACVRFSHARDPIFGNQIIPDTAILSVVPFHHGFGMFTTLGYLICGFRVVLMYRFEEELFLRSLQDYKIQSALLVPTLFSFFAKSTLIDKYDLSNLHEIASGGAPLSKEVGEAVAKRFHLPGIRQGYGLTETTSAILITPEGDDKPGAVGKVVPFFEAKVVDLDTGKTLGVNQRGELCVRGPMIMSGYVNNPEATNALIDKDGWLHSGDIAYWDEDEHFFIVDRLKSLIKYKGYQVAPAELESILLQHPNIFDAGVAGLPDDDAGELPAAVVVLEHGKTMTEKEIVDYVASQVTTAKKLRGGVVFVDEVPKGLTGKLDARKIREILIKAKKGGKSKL

Fibroblast growth factor 2 (Homo sapiens), sequence (P09038 whole entry, looked up): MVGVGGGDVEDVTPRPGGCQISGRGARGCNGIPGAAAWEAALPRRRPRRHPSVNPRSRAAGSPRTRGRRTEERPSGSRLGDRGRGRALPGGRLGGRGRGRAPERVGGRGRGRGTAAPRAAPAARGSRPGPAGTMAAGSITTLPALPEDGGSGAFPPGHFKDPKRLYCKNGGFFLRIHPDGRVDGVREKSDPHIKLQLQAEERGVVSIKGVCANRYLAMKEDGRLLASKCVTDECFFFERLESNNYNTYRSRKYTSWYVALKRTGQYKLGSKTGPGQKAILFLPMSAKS
Follistatin (Homo sapiens), sequence (P19883 whole entry, looked up): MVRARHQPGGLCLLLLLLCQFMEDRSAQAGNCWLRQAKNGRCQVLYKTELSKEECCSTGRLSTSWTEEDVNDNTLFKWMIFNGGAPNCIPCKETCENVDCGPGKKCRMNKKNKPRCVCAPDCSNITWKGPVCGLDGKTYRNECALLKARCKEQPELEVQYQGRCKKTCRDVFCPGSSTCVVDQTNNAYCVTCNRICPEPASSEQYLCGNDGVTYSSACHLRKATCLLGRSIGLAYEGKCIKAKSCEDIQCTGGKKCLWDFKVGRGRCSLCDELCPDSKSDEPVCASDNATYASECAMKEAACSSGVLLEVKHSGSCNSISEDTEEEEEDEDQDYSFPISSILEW
Focal adhesion kinase 1 (Homo sapiens), sequence (Q05397 whole entry, looked up): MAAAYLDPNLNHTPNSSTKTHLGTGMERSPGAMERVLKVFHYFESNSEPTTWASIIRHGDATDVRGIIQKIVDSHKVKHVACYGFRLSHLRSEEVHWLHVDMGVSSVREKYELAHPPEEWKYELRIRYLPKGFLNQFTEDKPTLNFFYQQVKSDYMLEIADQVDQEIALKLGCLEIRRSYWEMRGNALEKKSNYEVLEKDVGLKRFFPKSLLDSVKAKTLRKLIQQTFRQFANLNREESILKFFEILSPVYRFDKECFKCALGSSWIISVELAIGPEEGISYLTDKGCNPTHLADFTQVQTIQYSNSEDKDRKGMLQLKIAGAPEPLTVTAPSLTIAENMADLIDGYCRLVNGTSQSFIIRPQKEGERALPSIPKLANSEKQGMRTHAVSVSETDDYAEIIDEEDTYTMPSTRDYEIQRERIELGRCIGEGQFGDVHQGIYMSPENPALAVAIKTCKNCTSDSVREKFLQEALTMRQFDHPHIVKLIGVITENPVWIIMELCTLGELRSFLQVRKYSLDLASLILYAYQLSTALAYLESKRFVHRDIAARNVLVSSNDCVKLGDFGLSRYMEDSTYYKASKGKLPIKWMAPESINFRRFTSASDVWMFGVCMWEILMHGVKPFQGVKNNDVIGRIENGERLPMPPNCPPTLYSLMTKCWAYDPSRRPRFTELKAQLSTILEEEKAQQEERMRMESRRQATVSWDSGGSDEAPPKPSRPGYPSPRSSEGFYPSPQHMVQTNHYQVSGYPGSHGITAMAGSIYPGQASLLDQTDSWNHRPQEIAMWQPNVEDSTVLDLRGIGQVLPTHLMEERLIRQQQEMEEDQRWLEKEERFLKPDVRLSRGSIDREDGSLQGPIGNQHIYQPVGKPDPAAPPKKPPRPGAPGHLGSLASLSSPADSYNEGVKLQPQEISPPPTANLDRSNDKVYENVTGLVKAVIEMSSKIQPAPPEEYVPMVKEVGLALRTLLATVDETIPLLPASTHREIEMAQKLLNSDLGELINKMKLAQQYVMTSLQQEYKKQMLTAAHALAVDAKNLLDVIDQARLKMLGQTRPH

Row | SMILES | composite z-score [1] | composite z-score [2] | composite z-score [3] | composite z-score [4] | composite z-score [5] | composite z-score [6] | z-score [7] | composite z-score [8] | composite z-score [9] | z-score [10]
1 | C=C(/C(=C/C[C@@H](OC(C)=O)c1ccccc1OCCO)c1cc(C(=O)OC)ccc1OC)C(C)C | 1.37 | 0.136 | 0.0593 | -0.0872 | 0.425 | 0.212 | 1.68 | 0.282 | 0.368 | -1.47 (inactive)
2 | COCCOC(=O)N1C(=O)[C@@]2(c3cc(C#CC4=CCCCC4)ccc31)[C@H](C(=O)N1CCN(c3ncccn3)CC1)[C@H]1C(=O)O[C@H](c3ccccc3)[C@H](c3ccccc3)N1[C@@H]2c1ccccc1OCCO | 0.353 | 1.18 | 0.377 | 0.936 | 1.18 | 0.956 | -1.3 | 0.787 | 0.792 | -1.22 (inactive)
3 | CCCCNC(=O)c1ccc(C#C[Si](C)(C)C)c(OC(C)=O)c1 | 0.312 | 0.689 | 0.193 | 0.0903 | 0.389 | 0.326 | -1.35 | 0.479 | -0.0014 | 0.229 (inactive)
4 | O=C1OCCC=C[C@H]2OC34C=CCN(CCN5CCOCC5)C(=O)[C@H]3N(CCCO)C(=O)[C@@H]4C12 (stereo not given in full) | 0.0466 | -1.11 | -0.251 | -0.0881 | -0.0312 | -1.26 | -0.962 | -0.0933 | -0.458 | -0.552 (inactive)
5 | CC(=O)n1cc(C(O)C2C=CC3C(=O)N(c4ccccc4)C(=O)C3N2Nc2ccccc2F)c2ccccc21 (stereo not given) | 1.01 | 0.726 | 0.251 | 1.02 | -1.04 | -0.89 | -1.16 | -0.274 | 0.0832 | 1.34 (inactive)
6 | CCCC[C@@H]1C[C@H]1[C@@H](NC(=O)Cc1ccccc1)c1ccc(Cl)cc1 | 1.84 | 1.18 | 1.53 | 1.02 | 0.841 | -0.272 | -2.79 | -0.297 | 1.25 | 0.957 (inactive)
7 | COC(=O)c1c(CC[C@@H](CO)NC(=O)N[C@@H](Cc2ccccc2)Cn2cc(-c3cncn3C)nn2)oc(C(C)=O)c1C(=O)OC | 0.579 | 0.873 | -0.179 | 0.107 | 1.01 | -0.0088 | -0.691 | 0.847 | 0.391 | 0.879 (inactive)
